Results filed as inconclusive are left out. Activity calls are given as the source filed them. Unless noted, calls come from the whole dose curve; as a rule, active = well fitted curve in either direction with a large enough effect (not every such curve was filed as active); inconclusive = small, poorly fitted or top-dose-only effect, or another doubt; inactive = flat fitted curve, though single readings scatter.
Key:
[1] = AP1 Signaling Pathway (AID 357); conditions: ME-180 AP-1-bla reporter, EGF-induced, beta-lactamase ratio, 5 h; at 17.2 µM (top of the series) unless noted;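 note: ME-180 reporter cells stimulated with EGF at its EC50 level; % is set by controls: 0 for no effect and ±100 for the full control effect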
Method in brief: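 Read-out was the 460nm/530nm emission ratio (excitation 405nm) after CCF4 loading for 2.5 hours at room temperature. Cells carried an AP-1-driven beta-lactamase reporter, were stimulated with EC50 EGF plus compound for 5 hours, and AC50 values came from titrations.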

[2] = NFAT Signaling Pathway (AID 444); conditions: Jurkat NFAT-bla M1, carbachol, beta-lactamase ratio, 5 h; at 17.2 µM (top of the series) unless noted;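 note: carbachol stimulus at about its EC50 of 1 µM final; % is set by controls: 0 for no effect and ±100 for the full control effect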
Method in brief: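 Jurkat cells with NFAT-driven β-lactamase reporter and co-expressed M1 receptor, stimulated with carbachol (final 1 uM, ~EC50), compound titration, 5 h at 37 °C. CCF4 loaded 1 h at RT; 460/530 nm ratio gave %activity and AC50.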

[3] = Stat Signaling Pathway (AID 446); conditions: ME-180 SIE beta-lactamase reporter, IL-6 stimulated, 5 h; at 17.2 µM (top of the series) unless noted;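 note: ME-180 cervical cancer cells given 40 pM IL-6 alongside compound; SIE-controlled beta-lactamase reporter measured as 460/530 nm FRET emission ratio; % is set by controls: 0 for no effect and ±100 for the full control effect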
Method in brief: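 Normalization used AC90 stimulation (300 pM IL-6) and AC90 inhibition (125 nM pan-JAK inhibitor at 40 pM IL-6). The underlying signal is SIE-driven beta-lactamase in ME-180 cells after 5 h IL-6 exposure with compound.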

[4] = molecular target: Glucocorticoid receptor (Homo sapiens) (UniProt P04150); experiment: GR-GFP Redistribution (AID 450;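 active = compounds whose dose series gives a full or clear partial fitted curve of increased nuclear translocation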; note: potency is the fitted concentration of half-maximal effect)
Glucocorticoid receptor (Homo sapiens), sequence (P04150 whole entry, looked up, the tested form may be a part): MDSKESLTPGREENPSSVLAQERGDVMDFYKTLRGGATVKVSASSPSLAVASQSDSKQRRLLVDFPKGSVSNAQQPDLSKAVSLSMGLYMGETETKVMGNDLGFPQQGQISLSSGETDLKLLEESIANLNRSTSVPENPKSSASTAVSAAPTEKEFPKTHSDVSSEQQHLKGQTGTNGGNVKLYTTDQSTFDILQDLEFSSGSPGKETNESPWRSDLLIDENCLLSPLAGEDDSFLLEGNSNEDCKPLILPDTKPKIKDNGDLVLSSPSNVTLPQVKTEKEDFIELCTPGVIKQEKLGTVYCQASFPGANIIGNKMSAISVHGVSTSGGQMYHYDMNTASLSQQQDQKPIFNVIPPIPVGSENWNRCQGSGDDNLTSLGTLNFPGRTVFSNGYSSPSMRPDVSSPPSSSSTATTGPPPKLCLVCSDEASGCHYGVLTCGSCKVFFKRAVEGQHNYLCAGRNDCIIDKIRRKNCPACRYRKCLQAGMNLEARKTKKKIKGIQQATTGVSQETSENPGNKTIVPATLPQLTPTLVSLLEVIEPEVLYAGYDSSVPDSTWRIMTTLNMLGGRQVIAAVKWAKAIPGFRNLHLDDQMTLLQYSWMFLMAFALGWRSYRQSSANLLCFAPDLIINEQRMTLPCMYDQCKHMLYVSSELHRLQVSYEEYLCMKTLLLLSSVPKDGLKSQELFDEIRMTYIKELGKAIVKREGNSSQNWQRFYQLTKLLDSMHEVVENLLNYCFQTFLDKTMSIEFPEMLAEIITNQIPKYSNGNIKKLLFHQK

[5] = qHTS Assay for Identification of Small Molecule Agonists for Hypoxia Response Element Signaling Pathway (AID 914; active = well fitted activation curve with a large enough effect in the signal ratio, with a control signal flat, not every such curve was filed as active; the % refers to the signal ratio; note: potency is the fitted concentration of half-maximal effect; for activation: % of control where 0% means no effect); conditions: ME-180 (cervical carcinoma) HRE-bla reporter, beta-lactamase ratio, CoCl2, 17 h; activation: hits give high values
Method in brief: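 AC50 values come from titration-series %Activity, taken as the 460/530nm ratio of CCF4 fluorescence (excitation 405nm). CellSensor HRE-bla ME-180 cells were treated 17 hours at 37 C with compound plus an EC50 level of CoCl2.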

[6] = molecular target: Glucocorticoid receptor (Homo sapiens) (UniProt P04150); experiment: GR-EFC Redistribution (AID 451; calls by dose curve; note: potency is the fitted concentration of half-maximal effect); conditions: CHO-K1 GR-EFC translocation, beta-gal luminescence, 2 h
Method in brief: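 CHO-K1 cells expressing nuclear EA and GR-ED fragments of b-gal; compounds titrated up to 46 uM final, 2 h at 37 C. GR nuclear translocation read as complemented b-gal luminescence after 1 h RT detection.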

[7] = molecular target: Mitogen-activated protein kinase 10 (Mus musculus) (UniProt Q61831); experiment: JNK3 AlphaScreen Assay (AID 530);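 note: kinase came from lysate of stimulated human HepG2 cells; signal reports phosphorylation of biotinylated GST-cJun 1-79 at Ser73 with 10 µM ATP; % is set by controls: 0 for no effect and ±100 for the full control effect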
Method in brief: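 Activity was read by AlphaScreen after JNK3-containing HepG2 lysate (cytokine pre-activated) phosphorylated biotinylated GST-cJun with 10 uM ATP at room temperature. Phospho-Ser73 cJun antibody with Protein-A acceptor beads provided detection.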

[8] = molecular target: 3',5'-cyclic-AMP phosphodiesterase 4B (Homo sapiens) (UniProt Q07343); experiment: qHTS Assay for Inhibitors of PDE-IV (AID 607; active = well fitted activation curve with a large enough effect in the main read-out, with a control signal flat, not every such curve was filed as active; note: % of control where 0% means no effect)
3',5'-cyclic-AMP phosphodiesterase 4B (Homo sapiens), sequence (Q07343 whole entry, looked up): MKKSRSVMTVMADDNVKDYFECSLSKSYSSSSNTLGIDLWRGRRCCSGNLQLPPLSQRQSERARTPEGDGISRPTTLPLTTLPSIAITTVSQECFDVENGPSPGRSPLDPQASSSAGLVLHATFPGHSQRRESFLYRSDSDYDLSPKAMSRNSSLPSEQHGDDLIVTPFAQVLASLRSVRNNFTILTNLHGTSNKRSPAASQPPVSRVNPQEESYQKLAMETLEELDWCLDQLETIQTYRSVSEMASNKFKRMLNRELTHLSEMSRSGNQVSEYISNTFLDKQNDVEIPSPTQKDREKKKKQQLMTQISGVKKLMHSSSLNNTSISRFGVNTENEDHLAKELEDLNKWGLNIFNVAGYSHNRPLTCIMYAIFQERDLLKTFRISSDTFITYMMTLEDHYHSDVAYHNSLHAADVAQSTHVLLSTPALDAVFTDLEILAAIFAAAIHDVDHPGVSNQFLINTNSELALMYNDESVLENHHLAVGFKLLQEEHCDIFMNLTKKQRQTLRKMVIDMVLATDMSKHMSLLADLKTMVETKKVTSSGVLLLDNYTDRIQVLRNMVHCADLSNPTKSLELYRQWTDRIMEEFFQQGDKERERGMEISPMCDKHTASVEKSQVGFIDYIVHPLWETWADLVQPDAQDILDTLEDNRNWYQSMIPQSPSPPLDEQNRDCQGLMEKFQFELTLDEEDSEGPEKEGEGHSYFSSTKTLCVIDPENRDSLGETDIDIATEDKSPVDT
Method in brief: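 HEK293 ACTOne cells with CNG channel (1000/well), endogenous PDE4; membrane potential dye, compounds up to 22.9 uM final. Fluorescence Ex 535/Em 590; RO 20-1724 (100 uM final) as reference.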

[9] = molecular target: Muscarinic acetylcholine receptor M1 (Rattus norvegicus) (UniProt P08482); experiment: qHTS Assay for Antagonists of Acetylcholine Muscarinic M1 Receptor: Kinetic Measurement of Intracellular Calcium Response (AID 943; active = well fitted curve in the direction sought with a large enough effect; an effect the other way counts as inactive or inconclusive; note: nearly all actives have a fitted effect of over 75% in size; note: potency is the fitted concentration of half-maximal effect;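 for activity change, negative = inhibition: Fluo-4 calcium signal as peak divided by basal fluorescence over 4 min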)
Muscarinic acetylcholine receptor M1 (Rattus norvegicus), sequence (P08482 whole entry, looked up): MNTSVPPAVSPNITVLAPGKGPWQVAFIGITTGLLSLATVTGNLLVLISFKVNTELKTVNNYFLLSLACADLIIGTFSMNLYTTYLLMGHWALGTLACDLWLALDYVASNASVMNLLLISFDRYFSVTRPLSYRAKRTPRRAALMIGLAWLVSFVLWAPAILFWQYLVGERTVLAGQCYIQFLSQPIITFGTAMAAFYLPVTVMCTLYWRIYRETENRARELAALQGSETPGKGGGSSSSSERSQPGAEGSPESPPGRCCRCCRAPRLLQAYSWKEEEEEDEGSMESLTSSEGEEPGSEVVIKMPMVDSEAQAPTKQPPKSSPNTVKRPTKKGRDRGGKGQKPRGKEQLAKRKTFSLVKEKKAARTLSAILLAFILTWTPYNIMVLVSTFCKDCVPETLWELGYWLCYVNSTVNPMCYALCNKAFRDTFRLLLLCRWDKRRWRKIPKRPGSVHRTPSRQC
Method in brief: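 Antagonism is measured as inhibition of the carbachol-evoked calcium rise in CHO cells transfected with rat M1. Cells are dye-loaded, exposed to compound for 10 min, then stimulated with 100 nM carbachol (EC80).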

[10] = molecular target: Pyruvate kinase (Leishmania mexicana) (UniProt Q27686); experiment: qHTS Validation Assay for Inhibitors of Leishmania Mexicana Pyruvate Kinase (AID 945; active = well fitted curve in the direction sought with a large enough effect; an effect the other way counts as inactive or inconclusive;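 note: 0% = DMSO only neutral control wells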)
Pyruvate kinase (Leishmania mexicana), sequence (Q27686 2-499 E452W): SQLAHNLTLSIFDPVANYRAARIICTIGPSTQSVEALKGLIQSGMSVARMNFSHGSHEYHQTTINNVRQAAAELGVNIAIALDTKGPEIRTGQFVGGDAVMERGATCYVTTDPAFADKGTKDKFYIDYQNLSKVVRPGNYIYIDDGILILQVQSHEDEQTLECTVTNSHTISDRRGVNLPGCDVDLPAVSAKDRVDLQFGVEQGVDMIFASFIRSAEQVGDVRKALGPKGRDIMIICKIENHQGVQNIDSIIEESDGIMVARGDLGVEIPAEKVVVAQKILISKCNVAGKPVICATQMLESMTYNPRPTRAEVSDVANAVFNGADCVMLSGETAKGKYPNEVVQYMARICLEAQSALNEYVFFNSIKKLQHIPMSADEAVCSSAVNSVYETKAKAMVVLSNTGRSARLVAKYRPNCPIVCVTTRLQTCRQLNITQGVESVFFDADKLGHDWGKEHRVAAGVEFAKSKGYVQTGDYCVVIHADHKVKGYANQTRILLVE
Method in brief: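 Purified LmPYK (E451W mutant, 0.2 nM) was incubated 1 h at room temperature with 0.5 mM PEP and 0.1 mM ADP in 50 mM imidazole pH 7.2, 50 mM KCl, 7 mM MgCl2; ATP formed was read by PKLight luminescence, normalized to DMSO wells.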

[11] = molecular target: Pyruvate kinase PKM (Homo sapiens) (UniProt P14618); experiment: qHTS Assay for Activators of Human Muscle Pyruvate Kinase (AID 954; active = well fitted curve in the direction sought with a large enough effect, not every such curve was filed as active;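 note: 0% = uninhibited enzyme and -100% = no enzyme or full thiadiazolimine inhibition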)
Pyruvate kinase PKM (Homo sapiens), sequence (P14618 whole entry, looked up): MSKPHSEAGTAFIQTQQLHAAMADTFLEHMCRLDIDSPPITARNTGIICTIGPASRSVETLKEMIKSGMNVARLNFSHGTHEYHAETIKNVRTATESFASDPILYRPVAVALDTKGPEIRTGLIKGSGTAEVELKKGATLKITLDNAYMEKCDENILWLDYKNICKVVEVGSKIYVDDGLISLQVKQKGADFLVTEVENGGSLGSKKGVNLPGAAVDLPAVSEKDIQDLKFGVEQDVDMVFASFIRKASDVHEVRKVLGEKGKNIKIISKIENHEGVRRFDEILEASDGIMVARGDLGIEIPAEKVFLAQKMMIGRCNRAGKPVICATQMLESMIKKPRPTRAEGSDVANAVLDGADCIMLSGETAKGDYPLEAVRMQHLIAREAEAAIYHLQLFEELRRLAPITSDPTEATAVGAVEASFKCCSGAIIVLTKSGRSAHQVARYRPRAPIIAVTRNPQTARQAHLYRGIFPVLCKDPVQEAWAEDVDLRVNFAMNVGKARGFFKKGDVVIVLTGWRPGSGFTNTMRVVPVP
Method in brief: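 Compound pinned into substrate mix (0.5 mM PEP, 0.1 mM ADP), then 0.1 nM PKM2 added; 1 h, RT. Stop/detection luciferase reagent added, luminescence read. Normalized to no-inhibition and no-enzyme or reference-inhibitor controls.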

[12] = molecular target: Alpha-galactosidase A (Homo sapiens) (UniProt P06280); experiment: Counterscreen for Glucocerebrosidase Inhibitors: qHTS Assay for Human alpha-Galactosidase at pH 4.5 (AID 992; active = well fitted curve in the direction sought with a large enough effect; an effect the other way counts as inactive or inconclusive; note: 0% is about no effect)
Alpha-galactosidase A (Homo sapiens), sequence (P06280 whole entry, looked up): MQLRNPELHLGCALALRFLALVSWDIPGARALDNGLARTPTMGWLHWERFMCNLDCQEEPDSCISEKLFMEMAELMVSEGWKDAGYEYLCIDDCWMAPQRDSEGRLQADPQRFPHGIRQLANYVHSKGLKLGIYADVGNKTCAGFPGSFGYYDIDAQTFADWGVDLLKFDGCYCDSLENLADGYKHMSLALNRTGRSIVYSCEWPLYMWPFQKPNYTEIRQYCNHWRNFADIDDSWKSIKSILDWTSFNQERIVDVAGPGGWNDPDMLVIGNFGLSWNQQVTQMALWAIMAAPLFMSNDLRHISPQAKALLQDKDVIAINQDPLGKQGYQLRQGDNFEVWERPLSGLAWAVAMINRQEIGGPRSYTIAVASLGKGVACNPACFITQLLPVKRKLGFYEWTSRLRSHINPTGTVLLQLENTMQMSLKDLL
Method in brief: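 Steps: enzyme (2 nM final), then compound across 0.7 nM to 77 uM, then 80 uM fluorogenic galactopyranoside substrate; incubate 20 min at room temperature; quench at pH 10; measure fluorescence at 365/440 nm.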

[13] = qHTS Assay for Identification of Small Molecule Agonists for Thrombopoietin (TPO) Signaling Pathway (AID 917; active = well fitted curve in the direction sought with a large enough effect; an effect the other way counts as inactive or inconclusive; note: % is set by controls: 0 for no effect and ±100 for the full control effect)
Method in brief: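 Quantitative HTS for pathway activators: compounds were pin-transferred onto IL-3-starved Ba/F3 cells expressing human TPO receptor, TPO was added at its EC50 (26 pM final), and after 24 hrs at 37 C reporter luciferase was measured.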

[14] = molecular target: alpha-glucosidase (Oryza sativa, rice) (UniProt Q653V4); experiment: Counterscreen for Glucocerebrosidase Inhibitors: qHTS Assay for Rice alpha-Glucosidase at pH 5.0 (AID 997; active = well fitted curve in the direction sought with a large enough effect; an effect the other way counts as inactive or inconclusive;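 note: 0% = full activity with enzyme and -100% = basal without enzyme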)
Method in brief: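 Endpoint fluorogenic assay at pH 5.0: compounds (0.7 nM to 77 uM) titrated against 4 nM rice enzyme and 400 uM 4-MU-alpha-glucoside for 20 min at room temperature; NaOH/glycine stop, read ex 365/em 440 nm, Hill-fitted AC50.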

[15] = molecular target: Cytochrome P450 2C9 (Homo sapiens) (UniProt P11712); experiment: qHTS Assay for Inhibitors and Substrates of Cytochrome P450 2C9 (AID 883; active = well fitted curve in the direction sought with a large enough effect; an effect the other way counts as inactive or inconclusive; note: % is set by controls: 0 for no effect and ±100 for the full control effect; nearly all actives have a fitted effect of over 60% in size)
Cytochrome P450 2C9 (Homo sapiens), sequence (P11712 whole entry, looked up): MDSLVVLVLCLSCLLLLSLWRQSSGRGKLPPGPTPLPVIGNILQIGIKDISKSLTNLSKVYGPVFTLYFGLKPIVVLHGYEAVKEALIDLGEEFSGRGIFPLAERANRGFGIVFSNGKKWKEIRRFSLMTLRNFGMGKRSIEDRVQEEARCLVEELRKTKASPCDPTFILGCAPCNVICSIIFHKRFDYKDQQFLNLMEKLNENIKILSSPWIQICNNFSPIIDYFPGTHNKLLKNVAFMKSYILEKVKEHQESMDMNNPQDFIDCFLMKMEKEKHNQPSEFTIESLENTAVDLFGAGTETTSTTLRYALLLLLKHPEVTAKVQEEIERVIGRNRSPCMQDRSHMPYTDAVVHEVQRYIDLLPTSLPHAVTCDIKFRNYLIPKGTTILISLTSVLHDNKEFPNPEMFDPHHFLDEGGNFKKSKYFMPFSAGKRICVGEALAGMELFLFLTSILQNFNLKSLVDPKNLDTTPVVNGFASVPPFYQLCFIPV
Method in brief: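 Human CYP2C9 (10nM) with Luciferin-H at 100uM (its KM) in 25mM KPO4; compound preincubated 10 min at 37C, then NADPH regeneration for 60 min at 37C. Luciferin read by luminescence after detection reagent; normalized to 57uM sulphaphenazole as full inhibition.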

[16] = molecular target: Cytochrome P450 3A4 (Homo sapiens) (UniProt P08684); experiment: qHTS Assay for Activators of Cytochrome P450 3A4 (AID 885; active = well fitted curve in the direction sought with a large enough effect; an effect the other way counts as inactive or inconclusive; note: nearly all actives have a fitted effect of over 65% in size)
Cytochrome P450 3A4 (Homo sapiens), sequence (P08684 whole entry, looked up): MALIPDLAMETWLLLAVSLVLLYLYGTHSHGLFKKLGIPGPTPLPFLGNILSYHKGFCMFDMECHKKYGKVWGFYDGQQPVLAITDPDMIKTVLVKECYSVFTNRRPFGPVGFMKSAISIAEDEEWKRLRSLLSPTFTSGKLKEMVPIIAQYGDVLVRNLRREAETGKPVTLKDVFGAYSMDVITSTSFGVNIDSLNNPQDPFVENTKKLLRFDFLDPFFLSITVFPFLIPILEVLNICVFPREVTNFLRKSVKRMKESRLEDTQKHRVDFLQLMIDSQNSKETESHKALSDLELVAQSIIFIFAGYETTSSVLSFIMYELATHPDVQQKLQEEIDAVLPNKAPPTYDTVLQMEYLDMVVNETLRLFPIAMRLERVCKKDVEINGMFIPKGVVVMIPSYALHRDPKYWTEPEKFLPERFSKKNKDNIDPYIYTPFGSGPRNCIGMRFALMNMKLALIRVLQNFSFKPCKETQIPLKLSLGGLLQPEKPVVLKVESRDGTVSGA
Method in brief: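 Human CYP3A4 dealkylates Luciferin-PPXE to luciferin, which luciferase detection converts to light. Substrate was at its KM (25uM), buffer 200mM KPO4, reaction 60 min at RT.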

COc1ccc(CCn2c(=N)c(C#N)cc3c(=O)n4ccccc4nc32)cc1
inactive: activity change, negative = inhibition [1] -1.65% | activity change, negative = inhibition [2] -0.836% | activity, negative = inhibition [3] 3.03% | Potency [4] > 20.6 µM | activation [5] 22.3%

CCC(=O)Nc1nc(C)c(Oc2ccccc2)c(=O)[nH]1
inactive: activity change, negative = inhibition [1] 6.64% | activity change, negative = inhibition [2] 9.01% | Potency [4] > 20.6 µM

CC(C)(C)C1=Nn2c(nnc2-c2ccccn2)SC1
inactive: activity change, negative = inhibition [1] 4.11% | activity change, negative = inhibition [2] 0.351% | activity, negative = inhibition [3] 4.69% | Potency [4] > 20.6 µM | activation [5] -1.04%

CC(C)NC(=O)N1CCOCCOCCN(C(=O)NC(C)C)CCOCCOCC1
inactive: activity change, negative = inhibition [1] 8.52% | activity change, negative = inhibition [2] 0.977% | activity, negative = inhibition [3] 0.97% | Potency [4] > 20.6 µM | activation [5] 3.05%

CCCCOC(=O)CSc1nc(N)c(C#N)c(-c2ccc(OC)cc2)c1C#N
inactive: activity change, negative = inhibition [1] -13.6% | activity change, negative = inhibition [2] -0.768% | Potency [4] > 20.6 µM

CCN(CC)Cc1c(O)ccc2c(C)c(CC(=O)OC)c(=O)oc12
inactive: activity change, negative = inhibition [1] 14.2% | activity change, negative = inhibition [2] 25.4% | activity, negative = inhibition [3] 8.46% | Potency [4] > 20.6 µM
active: Potency [5] 10 µM

CCOC(=O)N1CC=C2C(C#N)=C(N)C(C#N)(C#N)[C@H](c3cccs3)[C@H]2C1
inactive: activity change, negative = inhibition [1] 6.03% | activity, negative = inhibition [3] -16% | Potency [4] > 20.6 µM

COc1ccccc1-c1nnc2n1N=C(c1ccc(O)c(O)c1)CS2
inactive: activity change, negative = inhibition [1] 10.7% | activity, negative = inhibition [3] -15.4%

CN(C)CCCO[C@H]1[C@H]([C@H](O)CO)O[C@H]2OC(C)(C)O[C@@H]21
inactive: activity change, negative = inhibition [1] 6.88% [at 38 µM] | activity change, negative = inhibition [2] 5.42% [at 38 µM] | Potency [4] > 46 µM | Potency [6] > 46 µM | Potency [7] | Potency [8] | Potency [9] | Potency [10] | outcome [11] | outcome [12]

CCCCCCCCCC(=O)N[C@@H](CN1CCOCC1)[C@@H](O)c1ccccc1
inactive: activity change, negative = inhibition [1] 5.88% [at 38 µM] | activity change, negative = inhibition [2] 1.34% [at 38 µM] | Potency [4] > 46 µM | Potency [6] > 46 µM | Potency [7] | Potency [8] | Potency [13] | Potency [9] | Potency [10] | outcome [11] | outcome [12] | outcome [14]

CCn1cc(C(=O)NCCCN(C)C)c(=O)c2cc(F)c(N3CCN(C)CC3)cc21
inactive: activity change, negative = inhibition [1] -0.851% | activity, negative = inhibition [3] 3.71% | Potency [4] > 20.6 µM

Oc1c(C=Nc2cccnc2)sc2ccccc12
inactive: activity change, negative = inhibition [1] 8.1% | activity, negative = inhibition [3] -3.68% | Potency [4] > 20.6 µM

COc1ccc(CSc2nnc3n(C)c(=O)c4c5c(sc4n23)CCCC5)cc1
inactive: activity change, negative = inhibition [1] -2.6% | activity, negative = inhibition [3] 0.924% | Potency [4] > 20.6 µM

Cc1ccc(CNC(=O)c2cc3c(=O)n4ccccc4nc3n(CC3CCCO3)c2=N)cc1 (stereo unspecified)
active: Potency [5] 7.94 µM
inactive: activity change, negative = inhibition [1] 20.6% | activity change, negative = inhibition [2] 21.8% | Potency [4] > 20.6 µM

CCC(NC(C)C)C(O)c1ccc(O)c2[nH]c(=O)ccc12 (stereo unspecified)
inactive: activity change, negative = inhibition [1] -12.1% | activity, negative = inhibition [3] 11.4% | Potency [4] > 20.6 µM

Cc1ccc(-c2ccc(/C=N/c3ncn[nH]3)o2)cc1Cl
inactive: activity change, negative = inhibition [1] 1.81% | activity, negative = inhibition [3] -7.79% | Potency [4] > 20.6 µM

CCOC(=O)c1ccc(N=CC2=C(O)CC(c3ccco3)CC2=O)cc1 (stereo unspecified)
inactive: activity change, negative = inhibition [1] 2.87% | activity, negative = inhibition [3] -4% | Potency [4] > 20.6 µM

CC[C@H]1OC(=O)C[C@@H](O)[C@H](C)[C@@H](O[C@@H]2O[C@H](C)C[C@H](N(C)C)[C@H]2O)[C@@H](CC=O)C[C@@H](C)C(=O)C=C[C@]2(C)O[C@H]2[C@@H]1C
inactive: activity change, negative = inhibition [1] 1.65% | activity, negative = inhibition [3] 1.05%

COc1cc(/C=N/O)ccc1OCc1ccc(C(=O)O)cc1
inactive: activity change, negative = inhibition [1] -13.9% | activity, negative = inhibition [3] -11.7% | Potency [4] > 20.6 µM

COc1ccc(-c2oc3ncn4nc(COc5ccccc5)nc4c3c2-c2ccc(OC)cc2)cc1
inactive: activity change, negative = inhibition [1] -11.5% | activity, negative = inhibition [3] 4.11% | Potency [4] > 20.6 µM

CCCCCCCCCCCCCCCCCC(=O)NC[C@@H](COP(=O)([O-])OCC[N+](C)(C)C)OCC
inactive: activity change, negative = inhibition [1] -12.5% [at 38 µM] | Potency [4] > 46 µM | Potency [6] > 46 µM | Potency [8] | Potency [15] | Potency [16] | Potency [13] | Potency [10] | outcome [11] | outcome [12] | outcome [14]
active: activity change, negative = inhibition [2] 28.6% [at 38 µM] | Potency [9] 7.08 µM

Reference: PubChem BioAssay (NCATS)
